Bioassay records from PubChem.
Tau fluor cs: counter-screen for tau fibril formation inhibitors | tau K18 P301L Alexa594 fluorescence, heparin fibrillization | Potency, µM (series often up to 57.7 µM), for the others: at the highest dose activity change, negative = decrease | 280,000 tested, 0.93% active | AID 1463; active = well fitted curve in the direction sought with a large enough effect; inconclusive = small, poorly fitted or top-dose-only effect, or another doubt; inactive = no such curve, though single readings can be large; an effect the other way counts as inactive or inconclusive; also: nearly all actives have a fitted effect of over 55% in size
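Human tau K18 P301L (15 uM unlabeled, 0.24 uM Alexa 594-labeled) in 100 mM sodium acetate pH 7 with 20 uM heparin, 6 hr at 37 C. ThT 30 uM added, 1 hr ambient; Alexa 594 FP and total fluorescence read at 555/632 nm.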
KDM4E inh: inhibitors of human JMJD2E histone demethylase. JMJD2E catalytic domain, FDH-coupled NADH fluorescence (FDH is formaldehyde dehydrogenase). Potency, µM (doses to about 57.1 µM), for the others: at the top dose activity change, negative = inhibition, most hits filed as inhibitors. 230,000 tested, 1.6% active. AID 2147;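 also: 0% = wells with enzyme and -100% = buffer wells without enzyme; nearly all actives have a fitted effect of over 50% in size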
Tau fibril ThT: blocks human tau fibril formation measured by thioflavin T; AID 1460; Potency, µM (doses to about 57.4 µM), for inactives: at the top dose activity, negative = inhibition, hits mostly inhibitors; 270,000 tested, 2.1% active; recombinant tau K18 P301L (four-repeat tau fragment), heparin-induced fibrillization, ThT fluorescence; active = well fitted curve in the direction sought with a large enough effect; inconclusive = small, poorly fitted or top-dose-only effect, or another doubt; inactive = no such curve, though single readings can be large; an effect the other way counts as inactive or inconclusive; also: nearly all actives have a fitted effect of over 55% in size
Target sequence (P10636 561-689 P618L limits assumed): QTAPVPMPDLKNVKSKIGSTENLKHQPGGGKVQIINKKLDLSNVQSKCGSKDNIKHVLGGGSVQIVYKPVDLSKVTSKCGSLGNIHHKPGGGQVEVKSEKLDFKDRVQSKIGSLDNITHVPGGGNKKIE
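In this qHTS, human K18 P301L tau is incubated with compound and heparin for 6 hr at 37 C, and Thioflavin T fluorescence then reports fibril load.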
Tau FP inhib: tau fibrillization inhibition (FP). P10636. K18 P301L tau heparin fibrillization, Alexa594 FP, 6 h. 280,000 tested, 0.39% active. Potency, µM (top dose mostly 57.7 µM), without a hit: top-dose activity, negative = inhibition, actives largely listed as inhibitors; active = well fitted curve in the direction sought with a large enough effect; inconclusive = small, poorly fitted or top-dose-only effect, or another doubt; inactive = no such curve, though single readings can be large; an effect the other way counts as inactive or inconclusive; also: nearly all actives have a fitted effect of over 55% in size
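Steps: dispense K18 P301L tau (15 uM plus 0.24 uM Alexa 594 tracer, final) in pH 7 sodium acetate; add compound; add heparin (20 uM final); incubate 6 hr, 37 C; add ThT (30 uM final); after 1 hr ambient, read FP.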
ALDH1A1 inh: ALDH1A1 (human) enzyme inhibition. 220,000 tested, 7.3% active. Potency, µM (titrated, usually from 75.3 µM), for inactives: top-dose activity, negative = inhibition, actives largely listed as inhibitors. Purified ALDH1A1, NADH fluorescence, propionaldehyde substrate. AID 1030. P00352;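 also: plate controls were no enzyme wells and a reference inhibitor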
Target sequence (P00352 whole entry, looked up): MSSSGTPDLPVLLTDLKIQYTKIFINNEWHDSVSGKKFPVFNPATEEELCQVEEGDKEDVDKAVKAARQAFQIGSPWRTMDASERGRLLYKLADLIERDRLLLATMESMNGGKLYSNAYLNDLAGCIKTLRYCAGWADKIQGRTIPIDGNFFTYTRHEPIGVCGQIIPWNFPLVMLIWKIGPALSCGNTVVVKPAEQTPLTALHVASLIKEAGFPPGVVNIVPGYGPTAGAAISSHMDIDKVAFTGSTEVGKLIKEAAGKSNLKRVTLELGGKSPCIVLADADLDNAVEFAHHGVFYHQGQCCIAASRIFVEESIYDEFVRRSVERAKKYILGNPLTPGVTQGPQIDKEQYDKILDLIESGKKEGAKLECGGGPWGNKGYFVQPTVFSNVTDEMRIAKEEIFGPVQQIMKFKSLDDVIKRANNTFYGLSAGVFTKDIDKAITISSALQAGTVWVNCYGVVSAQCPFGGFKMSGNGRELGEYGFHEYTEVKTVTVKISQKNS
HPGD inh: HPGD (human) dehydrogenase inhibition; AID 894; 150,000 tested, 4.3% active; P15428; purified HPGD, NADH fluorescence kinetic, PGE2 substrate; Potency, µM, inactives show at the highest dose activity change, negative = inhibition, actives largely listed as inhibitors
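20 nM HPGD preincubated 15 min at room temperature with compound in 50 mM Tris-HCl pH 8, 0.01% Tween 20. Started with 1 mM NAD+ and 30 uM prostaglandin E2; NADH fluorescence (360/450 nm) read 5 times over 30-s intervals, last minus first.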
An asterisk follows results filed as active; ? = inconclusive; . = no result given; [ ] = dose if it differs, or a comment. Compounds with a hit are over-represented: about 9.9% of the library has one in this group of screens. Unless noted, calls follow the shape of the dose curve; as a rule, active = well fitted inhibition curve with a large enough effect (not every such curve was filed as active); inconclusive = small, poorly fitted or top-dose-only effect, or another doubt; inactive = no such curve, though single readings can be large or run the other way. Unless noted, % is scaled to controls: 0 for no effect and ±100 for the full control effect; potency is read from the fitted curve at half-maximal effect.

SMILES	Tau fluor cs	KDM4E inh	Tau fibril ThT	Tau FP inhib	ALDH1A1 inh	HPGD inh
COCc1cc(C)nc(Nc2ccc(C)c(C)c2)c1C#N	?	-7%	?	?	28µM*	.
O=C1CC(c2ccco2)Cc2nc(N3CCN(Cc4ccc5c(c4)OCO5)CC3)ncc21 (stereo unspecified)	-18%	?	-5%	5%	18µM*	?
Cc1ccccc1OCC(=O)N(Cc1ccc(N(C)C)cc1)CC1CCCO1 (stereo unspecified)	-2%	.	-8%	3%	.	.
Cc1nn2c(=O)cc(COC(=O)c3cccc(NC(=O)COc4ccccc4C)c3)nc2s1	-11%	.	?	-6%	.	.
S=c1nc(Cc2ccc(Cl)cc2)[nH]c2ccccc12	-7%	-3%	-4%	?	0%	.
c1csc(-c2noc(CN3CCc4sccc4C3)n2)c1	-3%	-20%	2%	6%	20µM*	.
Cc1c(Cl)cccc1NC(=O)Cn1c(=O)n(Cc2nc(-c3ccccc3)no2)c(=O)c2cc3c(cc21)OCO3	-5%	.	?	?	.	.
Cc1cc(C)nc(SCC(=O)NN)n1	-2%	-3%	-9%	-6%	10µM*	.
COc1cccc(Nc2nc(-c3sc(NC(=O)c4ccccc4)nc3C)cs2)c1	32µM*[quencher]	?	18µM*	8%	?	?
COc1ccc(/C=C\C(=O)c2c(O)ccc3c(C)cc(=O)oc23)cc1OC	-18%	-5%	?	-5%	-7%	-17%
COc1ccc(S(=O)(=O)Nc2ccc(NC(C)=O)cc2)cc1Br	-11%	1%	-2%	3%	-4%	.
Cc1noc(C)c1COC(=O)C(c1ccccc1)c1ccccc1	-7%	3%	-1%	-4%	11µM*	.
CC(=O)Nc1ccccc1-c1nc2ccc(C(=O)N3CCN(c4cccc(C)c4)C(C)C3)cc2[nH]c1=O (stereo unspecified)	-19%	-24%	?	5%	-2%	-14%
Brc1ccc(-n2cc(-c3ccccc3)c3c(NN4CCOCC4)ncnc32)cc1	-9%	-12%	?	4%	2%	.
CC[C@]1(c2ccccc2)NC(=O)N(C)C1=O	.	2%[25.5 µM]	.	.	5%[20.9 µM]	2%
CC(=S)/C=C1\Sc2ccccc2N1C	25%	-11%	14µM*	-11%	?	?
COc1cccc(-c2nnc3sc(-c4ccccn4)nn23)c1	-15%	-2%	?	-3%	-1%	22µM*
Cc1cc2cc(C(c3nnnn3C3CCCC3)N(Cc3cccnc3)Cc3ccco3)c(=O)[nH]c2cc1C (stereo unspecified)	-17%	-8%	?	-3%	14µM*	?
O=C(/C=C/N1CCOCC1)c1ccc(-c2ccccc2)cc1	-11%	-1%	?	-10%	?	28µM*
CCOC(=O)Cn1c(=O)n(CC2CCCO2)c2nc(-c3ccccc3F)nc(C(N)=O)c21 (stereo unspecified)	2%	.	6%	0%	.	.
O=C(Nc1ccc(N2CCCC2)cc1)c1ccc(Br)o1	?	-5%	8.9µM*	8%	?	-8%
Cc1ccc(S(=O)(=O)N(CC(=O)N2CCC(C(N)=O)CC2)c2cccc(C(F)(F)F)c2)cc1	-3%	-1%	1%	-5%	13µM*	-12%
O=C(Nc1cccc(Br)c1)Nc1nc2c(s1)CCCCCC2	3.5µM*[quencher]	.	-8%	?	.	.
COc1ccccc1N1CCN(C(=O)Cn2cnc3onc(-c4ccc(F)cc4)c3c2=O)CC1	?	.	-10%	-6%	.	.
CNc1nc(-c2ccc3c(c2)CCN3C(=O)c2ccccc2F)c(C)s1	-20%	-7%	?	?	11µM*	.
SMILES	Tau fluor cs	KDM4E inh	Tau fibril ThT	Tau FP inhib	ALDH1A1 inh	HPGD inh
O=C(CCc1nnc(CCCCc2ccccc2)o1)NCCN1CCOC1=O	-12%	-4%	?	0%	0.11µM*	.
C=CCN1C(c2ccccc2)=CS/C1=C(\C#N)c1nnc2n1CCCCC2	5%	-12%	-2%	8%	18µM*	25µM*
COc1ccc(N2CCN(CCC3Oc4cc([N+](=O)[O-])ccc4NC3=O)CC2)cc1 (stereo unspecified)	?	5%	7.9µM*	13%	-8%	.
Cc1cc(C)cc(-n2c(SCC(=O)N3CCCC3)nc3c([nH]c4ccccc43)c2=O)c1	1%	.	5%	-8%	.	.
CC/C(=N/O)c1cnnc(SC)n1	2%	-4%	4%	?	-7%	-15%
O=C(NCc1ccco1)c1cc(-c2ccccc2)on1	2%	-1%	2%	3%	-1%	-20%
COc1ccc(OC)c(C(=O)c2c(C)oc3cc([N+](=O)[O-])c(O)c([N+](=O)[O-])c23)c1	-25%	-12%	13µM*	-6%	10%	.
COc1cccc(C(=O)Oc2cc3c4c(c2)C(C)=CC(C)(C)N4C(=O)C3=O)c1	?	2%	?	5%	8.9µM*	28µM*
Cc1ccc(Cl)cc1NC(=O)Cn1c(=O)c(CNc2ccccc2)cc2cc3c(cc21)OCCO3	?	.	?	-2%	.	.
COc1ccccc1C(=O)Nc1cccc(C(=O)OCc2cc(=O)n3ccsc3n2)c1	-10%	.	?	-15%	.	.
CC(=O)N1CCc2cc(C(=O)CN3CCN(C(=O)c4ccco4)CC3)ccc21	-7%	?	?	-9%	11µM*	-6%
O=C(CSc1nc2ccccc2o1)N/N=C/c1ccc(O)c(O)c1	?	11µM*	?	2%	.	.
O=C(CNC(=S)N(Cc1ccc(F)cc1)C1CCCCC1)NCC1CCCO1 (stereo unspecified)	-10%	-4%	-6%	8%	-42%	.
CC1CCc2c(nc3sc4c(c3c2N)CCCC4)C1 (stereo unspecified)	-10%	6%	?	6%	-5%	-16%
CCOc1ccc2ccccc2c1CNc1nnnn1CC	-7%	-7%	2%	-8%	3%	.
CCOc1ccc(NC(=O)C2CCCN(S(=O)(=O)c3cccc4nonc34)C2)cc1 (stereo unspecified)	-6%	.	-6%	1%	.	.
CN(C)Cc1c(O)ccc2c(-c3ccccc3)cc(=O)oc12	-5%[2.34 µM]	0%	-10%	4%	?	.
COC(=O)c1ccc(N/C=C\C(=O)c2ccc3c(c2)OCO3)cc1	0%	-1%	0%	2%	-5%	.
Cc1ccc(C(=O)NC(=S)NCC2CCCO2)cc1[N+](=O)[O-] (stereo unspecified)	-5%	3%	-1%	2%	14µM*	.
O=C(C1CC(c2ccccc2O)=NO1)N1CCc2ccccc2C1 (stereo unspecified)	-26%	1%	-15%	-5%	-3%	16µM*
